Assay results: PubChem BioAssay (NCI)
Compounds without any hit were thinned out: in the full panel of roughly 83,000, 20% have a hit.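 Results are percent growth after 48 hours of single-concentration exposure. 100 means growth as in untreated cells, lower positive values show inhibition; negative values down to -100 show cell death.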 Calls of active or inactive are those of the source. How the source made its calls: active means growth percent below 10; inactive means the rest.

Legend:
Experiment in all cases: NCI-60 one-dose screen, 48 h (100 = growth as untreated, 0 = no growth, -100 = all killed)
Details in all cases: 10 µM unless noted
NCI-H23 lung = test system: NCI-H23 lung
NCI-H226 lung = test system: NCI-H226 lung
NCI-H322M lung = test system: NCI-H322M lung
HOP-62 NSCLC = test system: HOP-62 NSCLC
NCI-H460 lung = test system: NCI-H460 lung
HOP-92 NSCLC = test system: HOP-92 NSCLC
NCI-H522 lung = test system: NCI-H522 lung
A549/ATCC NSCLC = test system: A549/ATCC NSCLC
786-0 renal = test system: 786-0 renal
COLO 205 colon = test system: COLO 205 colon

Measured: growth

O=C(CS)OCC(COC(=O)CS)(COC(=O)CS)COC(=O)CS
inactive: NCI-H23 lung 85% | NCI-H226 lung 98.1% | NCI-H322M lung 58.3% | HOP-62 NSCLC 105% | NCI-H460 lung 75.2% | HOP-92 NSCLC 108% | NCI-H522 lung 76.4% | A549/ATCC NSCLC 93.9% | 786-0 renal 103% | COLO 205 colon 105%

COc1ccc(NC(=O)/C=C/c2ccc(NC(=O)N3CCCC3)cc2)cn1
inactive: NCI-H23 lung 105% | NCI-H226 lung 96.6% | NCI-H322M lung 106% | HOP-62 NSCLC 104% | NCI-H460 lung 105% | HOP-92 NSCLC 103% | NCI-H522 lung 95.9% | A549/ATCC NSCLC 100% | 786-0 renal 109% | COLO 205 colon 112%

COc1ccc(OC)c(Nc2nc(-c3c(C)nc4sccn34)cs2)c1
inactive: NCI-H23 lung 69.7% | NCI-H226 lung 65.7% | NCI-H322M lung 93.7% | HOP-62 NSCLC 75.7% | NCI-H460 lung 62.4% | HOP-92 NSCLC 97.6% | NCI-H522 lung 78.6% | A549/ATCC NSCLC 74.6% | 786-0 renal 101% | COLO 205 colon 100%

O=C1c2ccccc2C2N1CCC1CCc3ccccc3N12 (stereo not given)
inactive: NCI-H23 lung 99.5% | NCI-H226 lung 90.2% | NCI-H322M lung 85.4% | HOP-62 NSCLC 108% | NCI-H460 lung 104% | HOP-92 NSCLC 73.6% | NCI-H522 lung 84.8% | A549/ATCC NSCLC 99.1% | 786-0 renal 99.7% | COLO 205 colon 112%

Nc1nc(N)c2c(n1)NC(c1sc(Cl)nc1Cl)CC(c1ccc3c(c1)OCO3)=N2 (stereo not given)
active: NCI-H522 lung -28.3% | COLO 205 colon 7.12%
inactive: NCI-H23 lung 39.9% | NCI-H226 lung 82.7% | NCI-H322M lung 72.6% | HOP-62 NSCLC 34.5% | NCI-H460 lung 13.2% | HOP-92 NSCLC 56% | A549/ATCC NSCLC 36.4% | 786-0 renal 38.1%

Cc1nc2c(-c3cnc(N)nc3)nc(N3CCOCC3)nc2n1C(C)C
active: NCI-H226 lung -1.05% | NCI-H322M lung -5.38% | HOP-62 NSCLC -12.7% | HOP-92 NSCLC -17.2% | NCI-H522 lung 4.22% | A549/ATCC NSCLC -1.09% | 786-0 renal -8.16% | COLO 205 colon -2.93%
inactive: NCI-H23 lung 16.5% | NCI-H460 lung 12.2%

CC(C)(C)c1ccc(Cn2c(-c3nonc3N)nc3ccccc32)cc1
inactive: NCI-H23 lung 70.7% | NCI-H226 lung 83.4% | NCI-H322M lung 83% | HOP-62 NSCLC 82.1% | NCI-H460 lung 86% | HOP-92 NSCLC 64.3% | NCI-H522 lung 49.3% | A549/ATCC NSCLC 68.4% | 786-0 renal 80.4% | COLO 205 colon 67.2%

COc1ccc(/C=C(/C(=O)N2CCN(c3ccccc3)CC2)c2cc(OC)c(OC)c(OC)c2)cc1N
active: NCI-H460 lung 6.98% | NCI-H522 lung 3.2% | COLO 205 colon -21.2%
inactive: NCI-H23 lung 39.4% | NCI-H226 lung 40.5% | NCI-H322M lung 49.8% | HOP-62 NSCLC 30.4% | HOP-92 NSCLC 92.2% | A549/ATCC NSCLC 24% | 786-0 renal 25.7%

N#CC1=C(N)Oc2nc[nH]c(=O)c2C1c1cccs1 (stereo not given)
inactive: NCI-H23 lung 110% | NCI-H226 lung 89% | NCI-H322M lung 105% | HOP-62 NSCLC 105% | NCI-H460 lung 106% | HOP-92 NSCLC 102% | NCI-H522 lung 97.6% | A549/ATCC NSCLC 95.7% | 786-0 renal 103% | COLO 205 colon 106%

COc1ccc(NC(=O)/C=C/c2ccc(Cl)c(Cl)c2)cn1
inactive: NCI-H23 lung 84.7% | NCI-H226 lung 68.3% | NCI-H322M lung 91.6% | HOP-62 NSCLC 90.1% | NCI-H460 lung 99% | HOP-92 NSCLC 87.1% | NCI-H522 lung 79.9% | A549/ATCC NSCLC 79.1% | 786-0 renal 85.6% | COLO 205 colon 101%

COc1ccc2nc(NC(=O)/C(=C/c3cc(OC)c(OC)c(OC)c3)c3ccc(OC)c(OC)c3)sc2c1
inactive: NCI-H23 lung 93.2% | NCI-H226 lung 80.2% | NCI-H322M lung 82.5% | HOP-62 NSCLC 87.8% | NCI-H460 lung 111% | HOP-92 NSCLC 74.3% | NCI-H522 lung 78.1% | A549/ATCC NSCLC 85.6% | 786-0 renal 100% | COLO 205 colon 104%

CC(C)c1ccc(Cn2ccc3c4c(N)nc(NC5CC5)nc4ccc32)cc1
active: NCI-H23 lung -71.3% | NCI-H226 lung -73.3% | NCI-H322M lung -93.2% | HOP-62 NSCLC -74.8% | NCI-H460 lung -84.2% | HOP-92 NSCLC -88.2% | NCI-H522 lung -81.8% | A549/ATCC NSCLC -80.9% | 786-0 renal -91.6% | COLO 205 colon -78%

CC(=O)OC1Oc2cc(C)c(C)cc2-c2oc(=O)c(-c3cc4ccccc4oc3=O)cc21 (stereo not given)
inactive: NCI-H23 lung 85.6% | NCI-H226 lung 124% | NCI-H322M lung 126% | HOP-62 NSCLC 109% | NCI-H460 lung 108% | HOP-92 NSCLC 88.3% | NCI-H522 lung 82.9% | A549/ATCC NSCLC 113% | 786-0 renal 79.7% | COLO 205 colon 121%
